SMILES strings stand for the structures. Activity calls are given as the source filed them.

One assay in a line: FRG1 expression reporter modulators in myotubes – cell-based, C2C12 myotubes, firefly/Renilla luciferase, luminescence, FRG1 inhibition for FSHD, primary screen (AID 1084). As to conditions: FRG1 promoter luciferase, higher = more signal, called active from +8 up or from −8 down.
Regarding `COc1ccc([Si](C)(C)[C@@H]2[C@@H](CC(=O)N(CCO)Cc3ccccc3)O[C@]3(C(=O)N(Cc4cccc(N5CCOC5=O)c4)c4ccccc43)[C@H]2C)cc1`, the z-score was -0.819 (inactive).

Turning to `CC(C)N1CC=CC23O[C@@H]4C=CCOC(=O)[C@@H]4[C@H]2C(=O)N(CCCO)[C@@H]3C1=O` (some centres undefined), the z-score is -0.385 (inactive).

Take `C=CCNC(=O)[C@H]1[C@@H]2C(=O)O[C@@H](c3ccccc3)[C@@H](c3ccccc3)N2[C@@H](c2ccc(O)cc2)[C@]12C(=O)N(C(=O)OCCOC)c1ccccc12`: the z-score is -1.96 (inactive).

For the molecule `O=C1OCC=C[C@H]2OC34C=CCN(c5ccc(Cl)cc5)C(=O)[C@H]3N(CCO)C(=O)[C@@H]4[C@@H]12` (some centres undefined), the z-score is 0.782 (inactive).

A further assay in a line: small molecules captured by biotinylated probe aFST – biochemical, small-molecule microarray, fluorescence 635/667, stem cell growth factor project, primary screen (AID 1086).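 Note: score merges 667 nm fluorescence with signal-to-noise of each printed compound spot.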 Conditions: higher = more signal.
In the case of `Cc1ccc(S[C@]2(C(=O)O)CC(=O)N(Cc3cc(C(F)(F)F)cc(C(F)(F)F)c3)[C@@H]2c2ccc(CO)cc2)cc1`, the composite z-score was -0.395.

For `CCOC(=O)[C@H]1[C@@H]2C(=O)N3CCC[C@H]3[C@H](O[Si](C(C)C)(C(C)C)C(C)C)[C@H]2C=C2CCN(S(=O)(=O)c3ccc(C)cc3)C[C@H]21`, the composite z-score was determined as 0.125.

`CO[C@H]1O[C@H](CO)[C@@H](OC(=O)Nc2ccccc2-c2ccccc2)[C@H](OC(=O)Nc2ccc3c(c2)OCO3)[C@H]1OC(=O)Nc1ccc2c(c1)OCO2`: the composite z-score is 0.601.

Consider `COc1ccccc1CN1C(=O)c2ccccc2[C@@]2(Cc3ccccc3N(CC(F)(F)F)C2=O)[C@@H]1c1ccc(CO)cc1`, for which the composite z-score is -0.29.

The molecule `CN(C)C(=O)[C@@]1(Cc2ccccc2CN=[N+]=[N-])N=C(c2ccc(OCCCO)cc2)O[C@H]1c1ccccc1CN=[N+]=[N-]` registered a composite z-score of 0.457.

The values are drawn from PubChem BioAssay.
